# Screens: PubChem, National Center for Advancing Translational Sciences (NCATS)
# In the library only some 3.2% were active in any assay of this set; here they are far more common.
# Vaccinia Venus = qHTS for Stage-Specific Inhibitors of Vaccinia Orthopoxvirus: Venus Reporter Primary qHTS; Vaccinia virus Venus reporter expression, fluorescence; hit rate 0.46% among 330,000; Potency, µM (highest dose often 36.5 µM), for the others: at the top dose activity change, negative = inhibition, hits mostly inhibitors; calls by dose curve; tested in A549 cells; also: nearly all actives have a fitted effect of over 30% in size
# FMDV inh = High Throughput Screening for Foot and Mouth Disease Virus Antivirals; FMDV antiviral cell-based qHTS; hit rate 1.2% among 410,000; Potency, µM (doses to about 57.9 µM), for inactives: at the top dose activity change, negative = inhibition, most hits filed as inhibitors; calls by dose curve; tested in HEK293T cells; also: read-out not given here; nearly all actives have a fitted effect of over 45% in size
# Vaccinia mCherry = qHTS for Stage-Specific Inhibitors of Vaccinia Orthopoxvirus: mCherry Reporter Primary qHTS; hit rate 0.63% among 310,000; Potency, µM (series often up to 36.5 µM), for the others: at the highest dose activity change, negative = inhibition, hits mostly inhibitors; Vaccinia virus mCherry reporter infection, fluorescence; calls by dose curve; tested in A549 cells; also: nearly all actives have a fitted effect of over 35% in size
# Marburg entry inh = qHTS for inhibitors of binding or entry into cells for Marburg Virus. Marburg virus pseudotyped entry inhibition, cell reporter. Potency, µM (highest dose often 37.8 µM), for inactives: top-dose activity change, negative = inhibition, most hits filed as inhibitors. hit rate 1.8% among 300,000. AID 540276, 2011; calls by dose curve; tested in HEK293 cells
# Lassa entry inh = qHTS for Inhibitors of binding or entry into cells for Lassa Virus | Potency, µM (titrated, usually from 37.9 µM), for inactives: at the highest dose activity change, negative = inhibition, hits mostly inhibitors | hit rate 1.2% among 300,000 | Lassa virus pseudotype entry inhibition, cell reporter; calls by dose curve; tested in HEK293 cells; also: nearly all actives have a fitted effect of over 50% in size
# Starred values were filed as active, the others as inactive; i = inactive; ? = inconclusive; · = no result shown; + = active, no number; [ ] = dose if it differs, or a comment. % is scaled to controls: 0 for no effect and ±100 for the full control effect; potency is read from the fitted curve at half-maximal effect.
SMILES,Vaccinia Venus,FMDV inh,Vaccinia mCherry,Marburg entry inh,Lassa entry inh
COc1ccc(C2CC(C(F)(F)F)n3nc(C(=O)NCc4c(C)nn(C)c4C)c(Cl)c3N2)cc1 (stereo not given),?,·,?,10µM*,-38%
CC1CCN(CC(=O)Nc2cccc(C(=O)Nc3cccc(C(F)(F)F)c3)c2)CC1,?,-13%,-2%,8.9µM*,?
CN1C(=O)/C(=C\C(=O)c2cccs2)c2ccccc21,-5%,22µM*,i,?,-10%
COc1cc(Nc2nc(-c3ccccc3)c3cc(C)ccc3n2)cc(OC)c1OC,-21%,?,-29%,?,?
CCCCN(CCCC)S(=O)(=O)c1c(C)[nH]c(=O)[nH]c1=O,-7%,-12%,-10%,-1%[46.1 µM],-4%
CCOc1ccc(N=C(NN)c2ccc3ccccc3n2)cc1,-16%,8.9µM*,-13%,?,?
CCCCn1c(CN2CCN(c3cccc(Cl)c3)CC2)nc2c1c(=O)[nH]c(=O)n2C,-25%,-9%,-15%,1.3µM*,?
O=C(CN1CCN(C(c2ccccc2)c2ccccc2)CC1)N1N=CCC1c1ccccc1 (stereo not given),-6%,-21%,-1%,8.9µM*,?
Cc1ccc2oc(=O)c3cnn(CC(=O)Nc4ccc(Br)cc4C)c3c2c1,-10%,-7%,-4%,1%[46.1 µM],4%[46.1 µM]
Cc1cc(N2CCN(C(C(=O)NC3CCCC3)c3ccc(F)cc3)CC2)c2ccccc2n1 (stereo not given),-26%,?,-5%,·,·
COc1ccc(/C(O)=C2\C(=O)C(=O)N(CCN3CCOCC3)[C@H]2c2cccnc2)cc1OC,·,·,·,2%,·
Cc1ccc(-c2cc(C(=O)NCCCN3CCOCC3)c3ccccc3n2)cc1C,-14%,16%,0%,21%[46.1 µM],·
N/C(=N\c1nc2c(c(=O)[nH]1)CCC2)Nc1cccc(Cl)c1,?,-14%,?,6.3µM*,-27%
O=C(CN1CCN(S(=O)(=O)N2CCOCC2)CC1)Nc1cc(Cl)ccc1Cl,0%,28µM*,10%,?,·
O=C(CCc1cn(Cc2ccccc2F)c2ccccc12)NCc1ccc(Cl)cc1,-11%,10µM*,-12%,·,-2%[46.1 µM]
NS(=O)(=O)c1ccc(NC(=O)CCC(=O)c2ccc(Cl)s2)cc1,0%,10%,-12%,15%[46.1 µM],16%[46.1 µM]
CCOC(=O)c1c(S(=O)(=O)NCC(=O)Nc2ccc(C)c(N(C)C)c2)c(C)n(C)c1C,3%,-3%,1%,·,21%[46.1 µM]
CC12CCC(O)CC1CCC1C2CCC2(C)C(C3=CC(=O)OC3)CCC12O (stereo not given),0.89µM*,?,?,0.28µM*,0.45µM*
Clc1ccccc1Nc1nnc(-c2ccncc2)s1,-9%,?,i,?,5µM*
CSc1nc2ccc(NC(=O)c3ccccn3)cc2s1,-21%,-49%,-4%,?,2µM*
CCCCn1c(SCC(=O)N2CCN(c3ccccc3)CC2)nc2ccsc2c1=O,-24%,?,-23%,?,26%[14.3 µM]
O=[N+]([O-])c1c(Nc2cccc(O)c2)cc(Cl)c2nonc12,?,22µM*,?,?,?
C(=N\Nc1nc(-c2ccccc2)cs1)/c1ccncc1,2%,36%,-53%,-19%[46.1 µM],?
COc1ccc2nc(NC(=O)c3ccc(S(=O)(=O)N4CCCC(C)C4)cc3)sc2c1 (stereo not given),-13%,-1%,-12%,·,0%[46.1 µM]
[N-]=[N+]=Nc1ccc(C(=O)CSC[C@H](NC(=O)CC[C@H](N)C(=O)O)C(=O)NCC(=O)O)cc1,·,·,·,5µM*,?
SMILES,Vaccinia Venus,FMDV inh,Vaccinia mCherry,Marburg entry inh,Lassa entry inh
CC1CCN(C2=NC(=O)/C(=C/c3ccccc3F)S2)CC1,-20%,-6%,-28%,?,?
CCCCN1C[C@H](c2ccccc2)[C@@H](CC(=O)NC)C1=O,-17%,-20%,-1%,·,?
O=C(c1ccoc1)N1CCCC(N2CCN(c3ccc(F)cc3)CC2)C1 (stereo not given),·,-19%,·,·,·
Cc1cc(/C=C2\SC(=Nc3ccccc3)NC2=O)c(C)n1-c1ccc(S(N)(=O)=O)cc1,?,?,·,8.9µM*,?
CCN(CC)S(=O)(=O)c1ccc(C(=O)OCC(=O)Nc2ccc(-c3nc4ccc(C)cc4s3)cc2)cc1,-10%,?,-10%,?,?
Cc1cccc(NC(=O)[C@H](Cc2c[nH]c3ccccc23)NC(=O)[C@@H]2Cc3ccccc3CN2)c1,33%,-4%,11µM*,·,·
O=c1cc(C(F)(F)F)[nH]c2c(C(F)(F)F)cccc12,13µM*,?,?,?,?
COc1ccc(OC)c(C2=NOC(C(=O)Nc3cc(C)nn3-c3ccccc3)C2)c1 (stereo not given),?,-13%,+,0%,-2%
COc1cc(/C=C/C(=O)c2cccc([N+](=O)[O-])c2)cc(OC)c1OC,-21%,28µM*,i,?,?
Cc1ccc(/C=N/Nc2ccc(C(=O)O)cc2)o1,·,-2%,·,-16%,-3%
COc1ccc(C(=O)N/N=C/c2ccc3cccc(OCc4ccccc4)c3n2)cc1,?,-29%,?,?,?
O=C(CC1C[C@H](C(=O)N2CCOCC2)[C@@]2(CCC3CCCC3)c3[nH]c4ccccc4c3CCN2C1=O)NCc1cccc(C(F)(F)F)c1 (stereo not given in full),10µM*,-34%,10µM*,·,·
Fc1ccc(-n2ncc3c(N4CCCCCC4)ncnc32)cc1,-4%,?,-1%,·,-1%[46.1 µM]
Cc1c(O)ccc2c(CC(=O)N[C@@H](Cc3ccccc3)C(=O)O)cc(=O)oc12,·,-1%,·,·,·
CC(=O)N1CCc2c(sc3nc(SCC(N)=O)n(-c4ccc(F)c(Cl)c4)c(=O)c23)C1,0%,-1%,-2%,?,14%[46.1 µM]
O=C(Nc1cccc(-c2cn3ccccc3n2)c1)c1cnccn1,-13%,13%,i,?,2%
CCN(CC)c1nc(OCCNC(=O)Nc2ccccc2)nc(N(CC)CC)n1,11µM*,0%,·,?,?
C[C@H](c1ccccc1)N1C[C@@H](COCc2ccccc2)Oc2cccc(Oc3ccc(F)cc3)c2S1(=O)=O,·,·,·,·,3.5µM*
CCC(=O)NCc1cc(-c2nn(C)c(=O)c3ccccc23)ccc1C,·,-9%,·,0%,17%
CC(Oc1cccc(Cl)c1)C(=O)Nc1nc(-c2ccccn2)cs1 (stereo not given),?,?,11µM*,?,?
O=C(CCc1nc2ccccc2c(=O)[nH]1)N1CCN(C/C=C/c2ccccc2)CC1,·,20µM*,·,-19%,0%
COc1ccc(CN2CCCC(Cn3cc(C(=O)N4CCCC4)nn3)C2)c(O)c1 (stereo not given),-9%,-12%,-10%,·,·
CCOC(=O)Cn1c(S(=O)(=O)Cc2ccccc2Cl)nc(-c2ccccc2)c1-c1ccccc1,·,1%,·,5.2µM*,12µM*
CC1(C)CC[C@]2(C(=O)O)CC[C@]3(C)C(=CC[C@@H]4[C@@]5(C)CC[C@H](O[C@@H]6O[C@H](C(=O)O)[C@@H](O)[C@H](O[C@@H]7OC[C@H](O)[C@H](O)[C@H]7O)[C@H]6O)C(C)(C)[C@@H]5CC[C@]43C)[C@@H]2C1,7.9µM*,-66%,?,·,·
